CYP2C9 activ = increases human cytochrome P450 2C9 activity | P11712 | recombinant CYP2C9, luciferin-H conversion, luminescence; active compounds read high; factor 1 = untreated enzyme, 0 = blocked | activation factor at 5 µM | 96,000 compounds, 1.4% hits | AID 1024;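 active = activation factor of 2 or more for CYP2C9 at a 5 µM dose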
sEH act = increases human soluble epoxide hydrolase activity. purified human sEH enzymatic activity, activator screen. P34913. 91,000 compounds, 0.04% hits. activation, % at 2 µM; in the data active = activation above about 37%
Target sequence (P34913 whole entry, looked up): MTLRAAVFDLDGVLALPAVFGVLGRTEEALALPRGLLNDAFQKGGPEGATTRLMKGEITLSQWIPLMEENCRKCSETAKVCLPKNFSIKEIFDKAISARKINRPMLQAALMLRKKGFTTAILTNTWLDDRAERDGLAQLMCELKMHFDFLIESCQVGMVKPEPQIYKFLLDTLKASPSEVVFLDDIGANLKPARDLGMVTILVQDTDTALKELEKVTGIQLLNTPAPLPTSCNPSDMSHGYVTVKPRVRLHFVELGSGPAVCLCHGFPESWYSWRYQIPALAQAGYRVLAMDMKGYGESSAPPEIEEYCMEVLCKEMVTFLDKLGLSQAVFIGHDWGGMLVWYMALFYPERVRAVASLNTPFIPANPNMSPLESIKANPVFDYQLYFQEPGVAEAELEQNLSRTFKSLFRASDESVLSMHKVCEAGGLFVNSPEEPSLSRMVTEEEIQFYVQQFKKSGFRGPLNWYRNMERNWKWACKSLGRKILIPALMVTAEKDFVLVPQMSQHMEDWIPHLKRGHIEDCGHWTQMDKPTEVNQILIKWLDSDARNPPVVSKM
sEH inhibitor = soluble epoxide hydrolase (human) inhibition; recombinant human sEH enzymatic activity assay; inhibition, % at 2 µM; 91,000 compounds, 0.34% hits; in the data active = inhibition above about 80%
CYP2C9 inh = human CYP2C9 inhibition; P11712; CYP2C9 Supersomes, luciferin-H conversion, luminescence; inhibition, % at 5 µM; 96,000 compounds, 20% hits; AID 777;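 active = blocking of liver enzyme CYP2C9 beyond about 50% at 5 µM, limit read from the data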
CYP2C19 inhib = inhibitors of human CYP2C19; P33261; CYP2C19 Supersomes, luciferin-H EGE luminescence, 30 min; inhibition, % at 5 µM; 96,000 compounds, 21% hits;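 active = CYP2C19 inhibition above a set limit at 5 µM in the primary screen, cut at about 50% in these data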
CYP2C19 activ = activators of human cytochrome P450 2C19. P33261. recombinant CYP2C19, luciferin-H EGE luminescence; active compounds read high; 0 = fully inhibited enzyme, 1 = untreated enzyme. activation factor at 5 µM. 96,000 tested, under 10 active;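 active = activation factor of at least 2 at 5 µM in the primary screen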
Of the large screens only hits and unclear results are named; the others gave an inactive call. Compounds with a hit are over-represented: about 27% of the library has one in this group of screens.

CCC(C)(C)n1nnnc1C(c1ccc(O)c(OC)c1)N1CCN(c2nc3ccccc3s2)CC1 (stereo unspecified)	CYP2C9 inh 77.3 (no result: sEH act, sEH inhibitor)
CCOC(=O)N1CCN(C(=O)CCSc2ccccc2)CC1	CYP2C19 inhib 71.3 (no result: sEH act, sEH inhibitor)
CCc1ccc(OCCNC(=O)c2ccccc2SCc2ccc(F)cc2)cc1	CYP2C9 inh 50, CYP2C19 inhib 51
O=S(=O)(NC1CCCC1)c1ccc(S(=O)(=O)NC2CCCC2)cc1	CYP2C9 inh 86, CYP2C19 inhib 98 (no result: sEH act, sEH inhibitor)
O=C(O)C1C2C=CC(O2)C1C(=O)NCCCn1ccnc1 (stereo unspecified)	none
O=C(Nc1nc2ccc(F)cc2s1)C1CCCO1 (stereo unspecified)	none
CCCCSc1nnc(-c2cc3c(C(F)(F)F)nn(C)c3s2)n1C	CYP2C9 activ 2
CCOC(=O)C(C(=O)OCC)[C@@H]1CS(=O)(=O)C[C@H]1C(C(=O)OCC)C(=O)OCC	none (no result: sEH act, sEH inhibitor)
COCCOC(=O)c1[nH]c2c(c1C)C(=O)CC(c1cc(OC)ccc1OC)C2 (stereo unspecified)	CYP2C9 inh 59 (no result: sEH act, sEH inhibitor)
CCc1ccc(NC(=O)Cn2c(SC)nc3ccccc32)cc1	none (no result: sEH act, sEH inhibitor)
COC(=O)c1c(NC(=O)CSc2nnnn2-c2ccccc2)sc2c1CCC(C)C2 (stereo unspecified)	CYP2C9 inh 71
Cc1ccc(NC(=O)CSC2=C(C#N)C(c3ccc4c(c3)OCO4)C3=C(CCCC3=O)N2)c(C)c1 (stereo unspecified)	CYP2C9 inh 93, CYP2C19 inhib 88
CCNC(=O)COc1ccc(-c2ccccc2)cc1	CYP2C19 inhib 61.9
N#Cc1ccc(NC(=O)C2CC(c3ccc(F)cc3)=NO2)cc1 (stereo unspecified)	none
COc1ccc2cc(CN(C(=O)Nc3ccccc3OC)C3CCCC3)c(=O)[nH]c2c1	CYP2C9 inh 51.1
COC(=O)N1CCN(c2ccc(OC)cc2)CC1	none
C=CCc1cccc2cc(C(=O)NC3=C(C#N)CCC3)c(=O)oc12	none
CCOC(=O)N1CCC(N2C(=O)c3ccc(C(=O)NCc4ccco4)cc3C2=O)CC1	none
COc1ccc(C2Nc3ccccc3C(=O)N2Cc2ccco2)cc1COc1ccc(NC(C)=O)cc1 (stereo unspecified)	CYP2C9 inh 100.0, CYP2C19 inhib 84.9
Fc1ccc(C(c2nnnn2C2CCCC2)N2CCN(Cc3ccccc3)CC2)cc1 (stereo unspecified)	none (no result: sEH act, sEH inhibitor)
COc1ccc(NC2CS(=O)(=O)CC2OC(=O)c2ccc(F)cc2)cc1 (stereo unspecified)	none
Cn1c(-c2ccc(Br)o2)nc2cc(Br)ccc21	none
Cc1cccc(OCCC(=O)Nc2c(C)n(C)n(-c3ccccc3)c2=O)c1	none
Oc1ccccc1C(=S)N1CCCCCC1	CYP2C19 inhib 52
O=C(CSc1nc2cc(S(=O)(=O)N3CCOCC3)ccc2o1)NC1CCCc2ccccc21 (stereo unspecified)	CYP2C9 inh 60, CYP2C19 inhib 74
COc1ccc(Cl)cc1NC(=O)C(C)Sc1n[nH]c(N)n1 (stereo unspecified)	CYP2C9 activ 2.3
COc1ccccc1COC(=O)Nc1c(C)nn(C)c1Cl	none
CC(=O)Nc1ccc(S(=O)(=O)N(C)CC(=O)NC2=NCCS2)cc1	none (no result: sEH act, sEH inhibitor)
COc1ccc(S(=O)(=O)Cc2ccc(C(=O)NCCCN3CCc4ccccc4C3)o2)cc1	CYP2C9 inh 88
O=C(COc1ccc(S(=O)(=O)NC2CCCCC2)cc1)NCc1cccnc1	none
Nn1c(SCC(=O)Nc2ccc(F)cc2)nnc1-c1cccnc1	none
CC(C)n1nnnc1C(c1ccc(F)cc1)N1CCN(C2CCCC2)CC1 (stereo unspecified)	none (no result: sEH act, sEH inhibitor)
Cc1ccc(OCC(O)Cn2c3ccccc3c3ccccc32)cc1 (stereo unspecified)	CYP2C9 inh 60, CYP2C19 inhib 63
Cc1cc(C)nc(N2CCCC(C(=O)NCCC3=CCCCC3)C2)n1 (stereo unspecified)	CYP2C19 inhib 73 (no result: sEH act, sEH inhibitor)
CCOC(=O)c1ccc(S(=O)(=O)N2CCN(C)CC2)cc1	none
COC(=O)CSC1=C(C#N)C(c2ccc(C)cc2)C2=C(CCCC2=O)N1 (stereo unspecified)	none
CC(=O)O/N=C(/C)c1ncc(C(F)(F)F)cc1N1CCOCC1	none
Cc1nc(CN2CCN(C(=O)c3ccc(C(C)(C)C)cc3)CC2)cs1	none (no result: sEH act, sEH inhibitor)
Cc1cc(NC(=O)COC(=O)c2cccc(S(=O)(=O)N3CCOCC3)c2)no1	none
Cc1cc(C)cc(NC(=S)NCC2CCCO2)c1 (stereo unspecified)	CYP2C9 activ 2.1
Clc1ccc(CSc2nnc(CN3CCOCC3)n2-c2ccccc2)cc1Cl	CYP2C9 inh 62, CYP2C19 inhib 84
CC1CN(C2CCN(S(=O)(=O)c3ccc4ccccc4c3)CC2)CC(C)O1 (stereo unspecified)	none (no result: sEH act, sEH inhibitor)
CCN(CC)c1ccc(C2=NNC(=O)CC2C)cc1[N+](=O)[O-] (stereo unspecified)	CYP2C9 inh 52
CCN(CC)CC(C)CNC(=O)CC(C(=O)N1CCc2ccccc21)n1ccnc1 (stereo unspecified)	none (no result: CYP2C9 activ, CYP2C9 inh, CYP2C19 inhib, CYP2C19 activ)
O=C(c1c[nH]c(C(=O)C(Cl)(Cl)Cl)c1)c1ccccc1Cl	CYP2C9 inh 72.5
COc1ccc(C(=O)COC(=O)CN2C(=O)NC(C)(C)C2=O)cc1OC	none
COc1cccc(/C(O)=C2/C(=O)C(=O)N(Cc3cccnc3)C2c2ccco2)c1 (stereo unspecified)	CYP2C9 inh 88.8
CCOC(=O)Cn1nnnc1C(CC)N(Cc1cccs1)Cc1cc2ccc(OC)cc2[nH]c1=O (stereo unspecified)	CYP2C9 inh 91, CYP2C19 inhib 96
COc1ccc(S(=O)(=O)NCCc2c(C)nn(C)c2Oc2ccccc2)cc1	CYP2C19 inhib 87 (no result: sEH act, sEH inhibitor)
O=S(=O)(c1ccc2ccccc2c1)N1CCN(S(=O)(=O)N2CCCCC2)CC1	none
COC(=O)CNc1ccc2c(c1)OCO2	none (no result: CYP2C9 activ, CYP2C9 inh, CYP2C19 inhib, CYP2C19 activ)
Cc1ccccc1NC(=O)CC1S/C(=N/c2nccs2)N(C)C1=O (stereo unspecified)	CYP2C9 inh 98, CYP2C19 inhib 90
COc1ccc(CCNC(=O)CCS(=O)(=O)c2ccc(C)cc2)cc1OC	none
O=C(O)c1cccnc1SC1CC(=O)N(Cc2ccccc2)C1=O (stereo unspecified)	none
COc1ccnc(Oc2ccccc2)c1C(=O)N/C=N/OCc1ccc(F)cc1Cl	CYP2C9 inh 56, CYP2C19 inhib 66
CCOC(=O)C1CCN(C(=O)CN(c2ccc3c(c2)OCCO3)S(C)(=O)=O)CC1	none
Cc1cc(NC(=O)COC(=O)C2COc3ccccc3O2)no1 (stereo unspecified)	none
Cc1csc(SCC(=O)NC23CC4CC(CC(C4)C2)C3)n1	none
COC(=O)Cn1c(CN2CCOCC2)nc2c1c(=O)[nH]c(=O)n2C	none (no result: sEH act, sEH inhibitor)
Cc1nn(-c2ccc(Cl)cc2)c(N)c1C(O)(CSc1nccn1C)C(F)(F)F (stereo unspecified)	CYP2C9 inh 87.4, CYP2C19 inhib 74.8 (no result: sEH act, sEH inhibitor)
N#Cc1c(C(F)(F)F)cc(-c2ccccc2)nc1SCC(=O)Nc1sc2c(c1C#N)CCC2	CYP2C9 inh 71
COc1ccccc1NC(=O)CSc1nc2ccccc2cc1Cc1ccccc1	CYP2C9 inh 55, CYP2C19 inhib 99
Cc1cc(C)c2c(CC(=O)Nc3ccc(Cl)cn3)coc2c1	none
Cc1ccccc1-c1nc2ccccc2c(=O)n1/N=C/c1ccccc1[N+](=O)[O-]	none
Cn1c(Cc2ccccc2)nnc1SCC(=O)c1ccc(Br)s1	CYP2C9 inh 70, CYP2C19 inhib 75
Cc1ccc(C(=O)C2=C(O)C(=O)N(CCN3CCOCC3)C2c2ccccn2)o1 (stereo unspecified)	none

Screening data as filed in PubChem.
